High-throughput results as filed in PubChem.
Cruzain inh noDet – qHTS Assay for Promiscuous and Specific Inhibitors of Cruzain (without detergent); purified cruzain, Z-FR-AMC fluorescence, no detergent; Potency, µM, most hits filed as inhibitors; actives 2.3% (n = 200,000); AID 1476, 2009; further: nearly all actives have a fitted effect of over 40% in size
Target sequence (P25779 123-467 limits assumed): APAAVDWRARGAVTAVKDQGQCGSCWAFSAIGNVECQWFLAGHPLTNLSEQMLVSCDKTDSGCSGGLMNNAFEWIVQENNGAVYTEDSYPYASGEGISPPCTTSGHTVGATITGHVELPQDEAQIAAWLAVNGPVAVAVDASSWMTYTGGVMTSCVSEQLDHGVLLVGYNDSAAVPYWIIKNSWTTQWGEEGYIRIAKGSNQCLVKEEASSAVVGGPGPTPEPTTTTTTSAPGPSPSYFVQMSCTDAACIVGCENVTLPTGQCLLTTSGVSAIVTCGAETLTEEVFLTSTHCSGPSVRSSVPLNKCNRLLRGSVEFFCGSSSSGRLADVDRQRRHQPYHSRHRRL
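Purified cruzain at 1.5 nM, pre-incubated 15 min with compound at room temperature in 100 mM sodium acetate pH 5.5, 5 mM DTT, 0.00005% Triton X-100. Reaction started with 2 uM Z-FR-AMC; AMC fluorescence increase over 60 s gives rate.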
Cruzain inh Det – qHTS Assay for Promiscuous and Specific Inhibitors of Cruzain (with detergent). purified cruzain, Z-FR-AMC fluorescence, 0.01% Triton. Potency, µM, usual class: inhibitors. Cruzipain (Trypanosoma cruzi), P25779. AID 1478, 2009. actives 0.43% (n = 200,000); further: nearly all actives have a fitted effect of over 40% in size
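Steps: dispense cruzain (1.5 nM final) in acetate buffer pH 5.5 with DTT and 0.01% Triton X-100; pin-transfer compounds; incubate 15 min RT; add Z-FR-AMC (2 uM final); read fluorescence every 30 s, using the 60 s intensity change.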
Numbers stand for hits; n = inactive; u = inconclusive; ! = a repeat was not active. An excerpt weighted towards active compounds, which were near 2.6% of everything screened. The call rests on the fitted dose curve; in most records, active means well fitted curve in the direction sought with a large enough effect; inconclusive means small, poorly fitted or top-dose-only effect, or another doubt; inactive means no such curve, though single readings can be large; an effect the other way counts as inactive or inconclusive.

SMILES	Cruzain inh noDet	Cruzain inh Det
O=[N+]([O-])c1ccc(-c2nc(-c3cccs3)c(-c3cccs3)[nH]2)cc1	31.6µM	n
Cc1cc(-c2ccccc2)c(C#N)c(SCC(N)=O)n1	n	n
NC(=S)N/N=C/c1cc([N+](=O)[O-])ccc1OCCOc1ccccc1	0.159µM	0.251µM
COc1ccc(-c2nc(-c3ccccc3)oc2Nc2c(C)cccc2C)cc1	n	n
COc1ccc2c(c1)c(=O)c(S(=O)(=O)c1ccc(Cl)cc1)cn2Cc1cc(C)ccc1C	10µM	n
COc1cc(C2C(C#N)=C(N)Oc3c2ccc2ccccc32)ccc1OCC(=O)Nc1ccc(C)cc1 (stereo not given)	10µM	n
Cc1sc(NC(=O)Cc2ccc3c(c2)OCO3)nc1-c1ccc2c(c1)CCN2C(=O)c1cccc(F)c1	7.9µM	n
CCc1cccc(C)c1NC(=O)C(CC)Sc1nc2ccncc2[nH]1 (stereo not given)	n	n
O=C(C1=NN(c2ccccc2)C2C(=O)N(c3ccccc3)C(=O)C12)c1ccccc1 (stereo not given)	n	n
Cc1ccc(NC(=S)NC(=O)c2ccc(-c3ccc(Cl)cc3)o2)c(O)c1	n	n
COn1c(SCc2ccc(C)cc2C)nc2ccccc2c1=O	n	n
O=C(Cc1ccc(NC(=O)N2CCCCc3ccccc32)cc1)NCc1cccc(Br)c1	n	n
O=C(Nc1ccc(-c2cn3cccnc3n2)cc1)c1ccccc1F	n	n
CC1=C(c2ccc(C)cc2)S(=O)(=O)NC1=NCc1cccc(F)c1	n	n
C[N@+]1(CCC(=O)c2ccccc2)CC[C@H]2CC[C@H](C2)C1	n	n
CCC(=O)Nc1cc(C)c(O)c(-c2nc3ncccc3o2)c1	n	n
COc1cc(OC)c(NC2(c3ccccc3)C(=O)c3ccccc3C2=O)cc1Cl	n	n
CCCCC/C=C\C\C=C/C=C/C=C/[C@@H](SCC(N)C(=O)NCC(=O)O)[C@@H](O)CCCC(=O)O (stereo not given in full)	n	n
O=C(CSc1ncc2c(n1)-c1ccccc1N(Cc1ccc(Cl)cc1)S2(=O)=O)c1ccc(Cl)cc1	20µM	n
C=C(C)[C@]12C[C@@H](C)[C@@]34OC(Cc5ccccc5)(O[C@@H]1[C@@H]3C=C(COC(=O)Cc1cc(OC)c(O)cc1I)C[C@]1(O)C(=O)C(C)=C[C@@H]41)O2	n	n
CCn1cc(C(=O)O)c(=O)c2cnc(N3CCN(C(=O)Nc4cccc5ccccc45)CC3)nc21	n	n
Cc1ccc(NC(=O)Cn2c(=O)n(CCCCC(=O)NCc3ccc4c(c3)OCO4)c(=O)c3ccccc32)cc1	n	n
CCSc1n[nH]c2nc3c(c(=O)n12)C1(CCCC1)Cc1ccccc1-3	u	n
Cc1ccc(-n2ncc(C(=O)N3CCN(C4CCCCC4)CC3)c2C2CCN(C(=O)OC(C)(C)C)CC2)cc1C	n	n
Cc1ccc(S(=O)(=O)Nc2cc3c(C(=O)OCc4ccccc4)c(C)oc3c3ccccc23)c(C)c1	5µM	n
SMILES	Cruzain inh noDet	Cruzain inh Det
O=C(CN1C(=O)/C(=C/c2ccccc2)SC1=S)Nc1ncc(Cc2ccccc2)s1	4µM	n
FC(F)(F)c1cnc(Sc2nnc(-c3cccs3)n2CC2CCCO2)c(Cl)c1 (stereo not given)	n	n
Cc1ccc(S(=O)(=O)N(C)c2ccc(OCC(=O)Nc3nc4c(ccc5ccccc54)s3)cc2)cc1	4µM	n
CCCC(=O)Nc1ccc(Nc2ccccc2)cc1	n	n
Cc1ccc(C(=O)NC(=S)Nc2ccccc2N2CCCC2)cc1[N+](=O)[O-]	n	n
Nc1c(C(=O)c2ccccc2)sc(Nc2ccccc2)c1S(=O)(=O)c1ccccc1	7.94µM	n
Cc1ccc(N=Cc2nc(/C=C/c3cccc([N+](=O)[O-])c3)oc2O)cc1	5µM	n
Cc1ccc(-c2noc(CN(C(=O)COc3cc(C)cc(C)c3C)C(C)C)n2)cc1	n	n
Cc1ccc(-n2c(C)cc(/C=N/NC(=O)Cn3c4ccccc4c(=O)c4ccccc43)c2C)cc1	u	n
O=C(O)c1cccc(C(=O)O)c1S(=O)Cc1ccccc1 (stereo not given)	n	n
CCOC(=O)CC(C)(C)/C(C)=N/Nc1ccc([N+](=O)[O-])cc1[N+](=O)[O-]	n	n
CCS(=O)(=O)c1c(Nc2ccc(F)c(Cl)c2)sc(C(=O)c2ccccc2)c1N	n	n
COc1ccc(CNC(=O)c2cc(-c3cccs3)nc3ccccc23)c(OC)c1	n	n
O=C(CSc1ccc2ccccc2c1Br)Nc1cccc(S(=O)(=O)NC2=NCCCCC2)c1	20µM	n
Cc1ccc(C)c(NC(=O)CSc2c3c(nc4ccc(Cl)cc24)CCCC3)c1	n	n
CCN(CC)c1ccc(C(=O)NCc2ccc3c(c2)CCN3C(=O)c2ccccc2)cc1	n	n
Cc1nc2cnc(OCc3ccccc3)nc2n(CCc2ccccc2)c1=O	u	n
CCc1ccc2c(c1)C(c1ccc([N+](=O)[O-])cc1)=NNC(c1ccc(Br)cc1)=N2	10µM	n
CC1Cc2ccccc2N1C(=O)CSc1nnc2c(n1)[nH]c1ccccc12 (stereo not given)	n	n
COc1ccc2oc(=O)c(-c3csc(Nc4cccc(O)c4)n3)cc2c1	25µM	n
CC(=O)NCCCc1nc2ccccc2n1Cc1ccc(C)cc1	n	n
O=C(N/N=C/c1cc2ccccc2nc1Cl)/C(=C/c1cccs1)NC(=O)c1ccccc1	25.1µM	n
CCC(=O)Nc1ccc(C(=O)NNC(=O)C(c2ccccc2)c2ccccc2)cc1	u	n
O=C(O)C12CC3(C(=O)O)CC(C(=O)O)(CC(C(=O)O)(C1)C3=O)C2=O	n	n
O=C(CN1C(=O)C2CCCN2c2ncc(Cl)cc21)NCc1ccc2c(c1)OCO2 (stereo not given)	25µM	n
